The whole screen tested about 310,000 compounds, of which about 14,000 (4.5%) showed an effect of 50% or more. Effects have a minus sign here. What follows is part of a selection rich in strong results, with near analogues and random picks from the rest.
Target: human ether-à-go-go-related gene (hERG) potassium channel (human, UniProt Q12809)
Test: primary screen, population patch clamp on CHO cells stably expressing hERG; higher = less effect of the substance
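Note: peak tail current of the secondary pulse compared with the same well before compound.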

human ether-à-go-go-related gene (hERG) potassium channel, sequence (Q12809 whole entry, looked up): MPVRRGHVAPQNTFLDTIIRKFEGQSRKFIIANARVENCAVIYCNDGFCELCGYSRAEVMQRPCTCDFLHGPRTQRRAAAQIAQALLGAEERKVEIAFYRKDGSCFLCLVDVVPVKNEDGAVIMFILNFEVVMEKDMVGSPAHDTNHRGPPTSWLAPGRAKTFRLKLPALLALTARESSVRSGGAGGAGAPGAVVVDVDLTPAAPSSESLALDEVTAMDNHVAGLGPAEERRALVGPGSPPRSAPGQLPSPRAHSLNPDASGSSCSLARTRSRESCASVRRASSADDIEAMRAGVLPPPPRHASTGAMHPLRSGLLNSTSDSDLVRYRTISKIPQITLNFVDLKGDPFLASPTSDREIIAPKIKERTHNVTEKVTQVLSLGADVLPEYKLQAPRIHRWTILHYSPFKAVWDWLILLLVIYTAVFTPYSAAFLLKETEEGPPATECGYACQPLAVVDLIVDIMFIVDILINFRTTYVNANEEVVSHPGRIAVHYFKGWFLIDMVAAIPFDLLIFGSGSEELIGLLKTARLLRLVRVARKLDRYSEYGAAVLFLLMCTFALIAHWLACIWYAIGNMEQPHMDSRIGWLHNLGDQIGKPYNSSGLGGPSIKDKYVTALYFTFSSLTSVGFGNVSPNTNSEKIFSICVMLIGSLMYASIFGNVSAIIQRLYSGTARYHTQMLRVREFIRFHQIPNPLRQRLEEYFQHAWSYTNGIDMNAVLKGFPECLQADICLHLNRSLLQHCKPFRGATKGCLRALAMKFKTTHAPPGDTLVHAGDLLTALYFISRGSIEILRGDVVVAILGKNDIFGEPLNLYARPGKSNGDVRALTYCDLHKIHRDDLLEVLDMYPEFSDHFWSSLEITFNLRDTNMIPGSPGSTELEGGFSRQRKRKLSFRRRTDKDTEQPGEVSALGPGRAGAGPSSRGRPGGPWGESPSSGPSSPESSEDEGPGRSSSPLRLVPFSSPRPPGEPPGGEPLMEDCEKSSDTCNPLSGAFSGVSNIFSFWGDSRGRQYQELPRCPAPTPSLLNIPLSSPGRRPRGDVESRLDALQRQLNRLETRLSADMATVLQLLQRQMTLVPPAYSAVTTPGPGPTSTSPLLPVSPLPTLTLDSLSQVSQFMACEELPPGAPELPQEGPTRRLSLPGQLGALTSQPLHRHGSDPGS

Compound	hERG current change (%, negative = inhibition) at 10uM [%]
O=C(CSc1nc2cc(Cl)ccc2s1)c1ccco1	2.2
COc1cc2[nH]c3c(=O)n(CCN4CCCCC4)cnc3c2cc1OC	6.02
O=C(CC1C(=O)NCCN1Cc1ccc(F)c(F)c1)NCCCn1ccnc1 (stereo not shown)	19
COc1ccc(C(=O)NC2CC2)cc1OC1CCN(Cc2cc(C)cc(C)c2)CC1	-70.2
O=C(Nc1cccc2ncccc12)c1cccnc1	14.5
CCC(C(=O)N1CC2(C)CC1CC(C)(C)C2)N1C(=O)c2ccccc2C1=O (stereo not shown)	-18.3
Cc1cc(N2CCN(C(=O)c3ccco3)CC2)n2ncc(-c3ccccc3)c2n1	-50.5
CC(C)Cc1ccc(CN2CCCC(NC(=O)c3cnc4ccccn4c3=O)C2)cc1 (stereo not shown)	-71.8
O=C(NC(=S)Nc1ccc(CN2CCCCC2)cc1)c1cc2ccccc2o1	-24.3
CCc1ccc(OCC(=O)N2CCN=C2c2ccccc2)cc1	-5.36
COc1ccc(OCC(=O)NCCS(=O)(=O)N2CCN(c3ccc(F)cc3)CC2)cc1	-8.69
CCCCOc1ccc(C2=CSC3=NCCN23)cc1[N+](=O)[O-]	-71
CCN1C(=O)c2cccc3c(S(=O)(=O)N(C(=O)c4ccncc4)c4ccc(OC)cc4)ccc1c23	-7.51
OCCC1CN(Cc2cccc3nccnc23)CCN1C1CCCC1 (stereo not shown)	-4.4
Cc1ccc(OCC(=O)Nc2ccccc2N2CCCC2)c(C)c1	-3.14
O=C(/C=C/c1ccc(F)cc1)NC(=S)N1CCCCC1c1cccnc1 (stereo not shown)	-68.1
O=C(c1ccc(F)cc1)N1CCN(Cc2ccccc2)CC1	0.241
CCOc1cc(CN2CCN(c3cccc(C(F)(F)F)c3)CC2)ccc1OC	-16.6
CCN(CC)CCNC(=O)c1ccc(NC(=O)Cc2ccccc2F)cc1	-6.75
O=C(O)c1ccc(COc2ccccc2[N+](=O)[O-])o1	14.8
CC(C)Cn1nc(C(=O)Nc2cccc(C(=O)NC3CC3)c2)c2ccccc2c1=O	-71.6
COc1cccc(NC(=O)CCC(=O)NCc2ccco2)c1	17.2

Compound	hERG current change (%, negative = inhibition) at 10uM [%]
CCCCn1c(SCC(=O)N2CCC(C)CC2)nc2cc(S(N)(=O)=O)ccc21	-30.2
C/C(=N\N1CCN(Cc2ccc(C)cc2)CC1)c1ccco1	-67.6
CC(C)Oc1ccccc1C1Nc2ccccc2C(=O)N1c1ccc2c(c1)OCCO2 (stereo not shown)	3.43
CCOC(=O)c1cnc2c(CC)cccc2c1NCCCN1CCOCC1	-35.6
COc1ccc(Cl)cc1NC(=O)C(C)N1CCN(c2ccccn2)CC1 (stereo not shown)	-18.3
Cc1ccc2nc(N(CCCN(C)C)C(=O)c3ccc4c(c3)CCCC4)sc2c1.Cl	-71.5
CN(CC(=O)Nc1ccccc1C(F)(F)F)C(=O)c1cc2c(s1)CCCCC2	-29.2
O=C(CNC(=O)/C(=C\c1ccccc1)NC(=O)c1ccc(Br)cc1)OCc1ccccc1	-69.1
CCNC(=S)Nc1ccc(Cc2nc3ccccc3[nH]2)cc1	9.19
COC(=O)CCNC(=O)CCc1ccc(S(=O)(=O)N2CCCCCC2)cc1	-12.1
O=C(N/N=C/c1ccc(Br)o1)/C(=C/c1ccc([N+](=O)[O-])cc1)NC(=O)c1ccccc1	-60.1
CC(=O)c1c(C)oc2ccc(OCc3ccccc3)cc12	0.181
CC(C)Oc1cccc(C(=O)Nc2ccc(N3CCN(S(C)(=O)=O)CC3)cc2)c1	-0.708
O=c1cc(NS(=O)(=O)c2ccccc2)nc(SCc2ccccc2Cl)[nH]1	6.99
COc1cccc(C(=O)C2CCCN(Cc3ccccn3)C2)c1 (stereo not shown)	-26
COc1ccc(S(=O)(=O)N2CCCC(C(=O)N3CCN(c4ccccc4)CC3)C2)cc1Cl (stereo not shown)	-62
CCCCCCc1cc2cc(C(=O)OCC)c(=O)oc2cc1O	23.3
CCc1cc(=O)oc2cc(C)cc(OC(C)C(=O)NCC(O)c3ccccc3)c12 (stereo not shown)	4.7
Cc1ccc(S(=O)(=O)N2CCCCC2)cc1C(=O)NCCCN1CCOCC1	16.7
C=CCOc1cccc(C2C(C(=O)c3ccc(C)o3)=C(O)C(=O)N2CCCn2ccnc2)c1 (stereo not shown)	9.13
CC(C)C(=O)N1CCN(c2ccccc2NC(=O)c2ccc([N+](=O)[O-])o2)CC1	-63
COC(=O)Nc1ccc(S(=O)(=O)N2CCC(C(=O)N(C)C3CCCCC3)CC2)cc1	9.22

Compound	hERG current change (%, negative = inhibition) at 10uM [%]
CCOC(=O)c1ccccc1NC(=O)COC(=O)C1CC(=O)N(CCc2ccccc2)C1 (stereo not shown)	-75.6
COc1ccccc1N1CCN(C2CCN(C(=O)c3cccc(F)c3)CC2)CC1.O=C(O)C(=O)O	-33.1
CCN(CC)CCNCC(=O)Nc1ccc(Oc2ccccc2)cc1	-70.5
c1cc(-c2ccncc2)ccn1	20.9
O=C(COC(=O)C1CC(=O)N(Cc2ccccc2)C1)Nc1ccc(Cl)cc1F (stereo not shown)	48
CCOC(=O)C1CCN(S(=O)(=O)c2ccc(NC(=O)OC)cc2)CC1	-56.5
Cc1cc(C)cc(CC2CC(=O)N(c3cc(C)on3)C2=O)c1 (stereo not shown)	0.808
O=C(CNC(=O)c1ccc(S(=O)(=O)N2CCCC2)cc1)N/N=C/c1c(Cl)cccc1Cl	6.64
Cc1cc(C)c2nc(SC3CCOC3=O)cc(C)c2c1 (stereo not shown)	4.23
Cc1cccc(C)c1OCc1cc(C(=O)N2CCN(C3CCCC3)CC2)no1	-67.9
CC(C)NC(=O)/C(=C/c1ccco1)c1ccccc1	-2.25
CN1CC(C(=O)c2ccccc2)C(c2ccccc2)C1 (stereo not shown)	-5.47
CSc1ccc(CNC(=O)C2Cc3cc(S(=O)(=O)N4CCCC4)ccc3N2C(C)=O)cc1 (stereo not shown)	-38.2
CC1(C)CC(=O)C=C(Nc2ccc3c(c2)OCCO3)C1	17.7
COc1cccc(-c2cc(C(=O)N3CCN(C(=O)c4ccco4)CC3)on2)c1	-13.9
COc1cc(OC)cc(C(=O)Nc2ccc3nc4n(c(=O)c3c2)CCCC4)c1	11.2
CCN1CCN(c2ccc(S(=O)(=O)N3CCOCC3)cc2NC(=O)c2ccc(Cl)cc2Cl)CC1	-38.4
O=C(Nc1ccc(S(=O)(=O)NCc2ccco2)cc1)c1ccc2ccccc2n1	-0.235
CC(COc1ccc(/C=C/c2ccccc2)cc1)[N+](C)(C)C.[I-] (stereo not shown)	-9.04
OCC#CC[N+]1(CC#Cc2ccccc2)CCCC1.[Br-]	14.5
Cc1ccc(NC(=O)COc2ccccc2CNC(C)(C)CC(C)(C)C)cc1	-22.7
Cc1ccc(NC(=O)COC(=O)c2ccc(F)cc2Cl)c(Br)c1	14.1

Compound	hERG current change (%, negative = inhibition) at 10uM [%]
COc1ccc(N2C(=O)CC(NCCNc3ccc([N+](=O)[O-])cn3)C2=O)cc1 (stereo not shown)	-34
CC(CCc1ccccc1)NC(=O)CNc1cccc([N+](=O)[O-])c1 (stereo not shown)	-30.1
Cc1ccc(NS(=O)(=O)c2cccc(C(=O)NCc3ccccn3)c2)cc1	-68.5
O=C(NCCCN1CCOCC1)c1cc(-c2cccs2)on1	-15.7
Cc1nc(NCc2ccccc2)c2cc[nH]c2n1	21
Cc1ccc(C(CC(=O)N2CCCC2)c2ccccc2)c(O)c1C (stereo not shown)	-57.9
CN(CC(=O)Nc1ccccc1Cl)C(=O)COC(=O)c1ccccc1[N+](=O)[O-]	-6.07
Cn1c(-c2ccccc2)cc2ccccc21	9.39
COc1ccc2[nH]c(=O)c(CN(C(C)=O)c3cccc(C)c3)cc2c1	-8.64
CC(=O)Nc1ccc(S(=O)(=O)N(CCCN2CCOCC2)Cc2cccs2)cc1.O=C(O)C(=O)O	-20.9
CC(=O)Oc1cccc(C(=O)Nc2ccccc2NC(=O)c2cccc(OC(C)=O)c2)c1	9.7
O=C(N/N=C\c1c(O)ccc2ccccc12)c1ccc(O)cc1	14.3
COCCn1c(=N)c(S(=O)(=O)c2ccc(Br)cc2)cc2c(=O)n3ccccc3nc21	-44.3
CN(Cc1ccc(Br)cc1)CC(O)COc1cccc(Br)c1 (stereo not shown)	-28.5
OCCC1CCCCN1CC(O)COCc1ccc(Cl)cc1 (stereo not shown)	-7.29
CCc1nnc(NC(=O)CSc2nc3cc(OC)c(OC)cc3cc2C)s1	5.07
COc1ccc2cc(C(=O)C3CCCN(C(=O)CCc4ccccn4)C3)ccc2c1 (stereo not shown)	-45.2
Cc1cc(N2CC34C=CC(O3)C(C(=O)O)C4C2=O)no1 (stereo not shown)	2.22
COC(/C=C/Nc1ccc(OC)cc1)=C(C#N)C#N	-59.9
CN1CCN(CCCNC(=O)c2cc3c(=O)oc4ccccc4c3s2)CC1	-14.2
COc1ccc(C(=O)N2CCCN(C)CC2)c(OC)c1	-5.24
CNC(=S)N(Cc1ccc(OC)cc1)Cc1cc2cc(C)ccc2[nH]c1=O	18

From publication PMC4336329 (PLoS ONE, 2015)
